Results on 27 compounds are retold here after PubChem BioAssay AID430 (Sanford-Burnham Center for Chemical Genomics, 2006).

The structures appear in SMILES notation. About 1,100 (1.7%) of roughly 63,000 compounds were called active. The entries come from a sample that favours actives as a whole. Results with a measured potency or affinity are listed apart. Unmarked numbers belong to inactive results. No stated cut-off is given here; in the data, active means cytotoxicity above about 50%; inactive means the rest.

This test in a line: cytotoxicity in HPDE-C7 cells, cell-based, fluorescence, HTS (AID 430).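 Further: cells exposed to compound for 48 hours before viability readout; 0% = vehicle and 100% = reference cytotoxic drug.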 To be noted: HPDE-C7 pancreatic duct cells viability, at 10 µM, stronger effect = higher value.
For `O=C(Nc1cccnc1)c1cc2nc(C3CC3)cc(C(F)(F)F)n2n1`, the cytotoxicity was -15.8%.
Regarding `Oc1c(/C=N/c2ncn[nH]2)ccc2ccccc12`, the cytotoxicity is 54.2% (active).
The figure for `O=C(Nc1ccc2c(c1)OCO2)C(c1ccc(Cl)cc1)N1CCC2(CC1)OCCO2` (configuration not stated) is 4.2%; for `CCOCCOC(=O)c1[nH]c2c(c1C)C(=O)CC(c1ccc(N(C)C)cc1)C2` (configuration not stated) it is -3.3%; for `Cc1ccc(C2C3CN(C(C)C)CC=C3C(C#N)=C(N)C2(C#N)C#N)cc1` (configuration not stated) it is -0.7%.
Turning to `COc1ccc(-n2c(N)c(C(=O)NCc3ccco3)c3nc4ccccc4nc32)c(OC)c1`, the cytotoxicity is 14.2%.
As for `Cc1c(C(=O)OC2CCCC2)[nH]c2c1C(=O)CC(c1ccco1)C2` (configuration not stated), the cytotoxicity was 79.3% (active).
The figure for `COC(=O)c1ccc(NS(=O)(=O)c2ccc(OC)cc2)cc1` is 2%; for `O=C(Oc1cccc(Br)c1)c1cccnc1` it is -5%; for `O=C(Nc1nc2ccccc2n1CCN1CCCC1)c1ccc(Cl)cc1` it is 59.6% (active).
For the compound `CCN(CC)CCCNC(=O)Cn1ncc2c(=O)oc3ccc(C)cc3c21`, the cytotoxicity was 1.6%.
The figure for `CN1/C(=C/C(=O)c2nc(S(C)(=O)=O)ncc2Cl)C(C)(C)c2ccccc21` is 110% (active).
Take `COc1cccc2sc(NC(=O)c3ccc(S(=O)(=O)N4CCOCC4)cc3)nc12`: the cytotoxicity was 2.8%.
In the case of `CC(C)CC(=O)Nc1ccc(F)c(Cl)c1`, the cytotoxicity is -0.2%.
For `CCOc1ccc(N(CC(=O)Nc2ccc(C)cc2)S(=O)(=O)c2c(C)noc2C)cc1` the value was 1.8%; for `COc1ccc(C2=Nn3c(nnc3-c3ccccn3)SC2)cc1OC`, -0.7%; for `O=C(O)c1cccnc1Oc1ccccc1`, -7%.
Consider `Cn1c(-c2ccc3c(c2)OCO3)cnc1NCc1ccccc1`, for which the cytotoxicity was -1.6%.
As for `Cn1c(=O)[nH]c(=O)c2c1ncn2CCN1CCCCC1`, the cytotoxicity was -5.6%.
The figure for `O=C(c1ccc(S(=O)(=O)N2CCC(c3nc4ccccc4s3)CC2)cc1)N1CCOCC1` is 1.1%; for `Cc1c(/C=N/n2cnnc2)c2ccccc2n1C` it is 5.2%; for `CCOC(=O)c1c(-c2cccs2)csc1NC(=O)CN1CC(C)OC(C)C1` (configuration not stated) it is 61.1% (active).
For `O=C(c1cc(S(=O)(=O)N2CCCCC2)c(Cl)cc1N1CCOCC1)N1CCOCC1`, the cytotoxicity was -5.8%.
Turning to `Cc1cc(NC(=O)CSc2nnc(-c3ccco3)n2Cc2ccco2)no1`, the cytotoxicity was -9.5%.
For `O=C(Nc1ccc(CN2CCCCC2)cc1)c1ccc(Br)o1` the value was -14.9%; for `CCCn1cc(S(=O)(=O)CC(=O)Nc2ccc(OCC)cc2)c2ccccc21`, -9.9%; for `O=C(Nc1ccc(-c2noc(CCc3ccccc3)n2)cc1)c1cccnc1`, 58.7% (active).
